Artemis endo inh: inhibitors of human Artemis endonuclease activity. Q96SD1. recombinant Artemis, quenched FAM hairpin cleavage fluorescence. inhibition, % at 10 µM. 30,000 tested, 0.78% active. AID 686954;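 active = at 10 µM dose, at least 30% inhibition, measured as corrected fluorescence normalized to stimulator and neutral control wells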
Target sequence (Q96SD1 whole entry, looked up): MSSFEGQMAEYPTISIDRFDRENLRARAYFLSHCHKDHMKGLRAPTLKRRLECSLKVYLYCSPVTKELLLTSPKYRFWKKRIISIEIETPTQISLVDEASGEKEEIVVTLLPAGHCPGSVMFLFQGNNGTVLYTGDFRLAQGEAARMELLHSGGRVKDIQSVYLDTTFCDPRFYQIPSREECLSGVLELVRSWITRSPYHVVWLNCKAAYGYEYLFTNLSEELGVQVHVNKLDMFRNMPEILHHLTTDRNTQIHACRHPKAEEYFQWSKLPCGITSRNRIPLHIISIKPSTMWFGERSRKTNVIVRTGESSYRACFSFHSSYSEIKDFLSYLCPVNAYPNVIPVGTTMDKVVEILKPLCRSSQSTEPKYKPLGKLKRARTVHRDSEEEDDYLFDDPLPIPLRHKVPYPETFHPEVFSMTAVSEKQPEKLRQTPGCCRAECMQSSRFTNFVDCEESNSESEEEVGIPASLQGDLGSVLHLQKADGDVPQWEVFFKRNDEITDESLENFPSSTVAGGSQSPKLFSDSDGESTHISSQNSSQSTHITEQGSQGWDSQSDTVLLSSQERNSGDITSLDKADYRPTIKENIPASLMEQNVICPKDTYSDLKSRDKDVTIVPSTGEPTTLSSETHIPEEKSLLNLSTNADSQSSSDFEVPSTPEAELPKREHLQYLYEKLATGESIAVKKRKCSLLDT
An asterisk follows results filed as active. The entries come from a sample that favours hits as a whole.

SMILES | Artemis endo inh
N#Cc1c(N2CCCCC2)nc(N)c2c(N)nc3c(c12)CC(c1ccccc1)O3 (centres undefined) | 12.6
O=c1[nH]cnc2c1sc1nc3c(c(-c4ccc(Cl)cc4)c12)CCC3 | 11.4
O=c1[nH]nc2n1CCCCC2 | -0.9
COc1cnc(N(C)C)nc1Sc1cccc(Cl)c1 | 2.2
C=CCn1c(=O)c(C(=O)Nc2cccnc2)c(O)c2ccccc21 | 15.7
O=C(CN1CCCCC1)Nc1cccc2c1OCO2 | -3.2
O=[N+]([O-])c1ccc(/C=N/Nc2nc(-c3ccccc3)c3cc(Br)ccc3n2)o1 | 57.5*
COC(=O)c1cccc(NC(=O)CSc2nnc(COc3ccccc3)n2C)c1 | 11.2
Cc1nc(=S)n(-c2ccccc2)[nH]1 | -4.6
CCOC(=O)/C=c1\s/c(=C(\C#N)C(=O)OCC)n(-c2ccccc2)c1=O | 31.1*
COc1cc(C(c2nnnn2C2CCCC2)N2CCc3ccccc3C2)ccc1O (centres undefined) | -0.4
Cc1cccc(Nc2ncc3c(n2)CC(c2ccco2)CC3=O)c1 (centres undefined) | 7.0
CCN1CCc2nc(NC(=O)C(c3ccccc3)c3ccccc3)sc2C1 | 48.8*
CCCn1c(=N)n(CCOc2ccc(OC)cc2)c2ccccc21 | 1.1
Cc1nc2nc(Cc3ccccc3)[nH]n2c(=O)c1Cl | 3.5
O=C(Nc1ncc2c(n1)CC(c1ccco1)CC2=O)c1ccccc1 (centres undefined) | -3.2
O=c1[nH]c2cc3c(cc2cc1CN(Cc1ccccc1)Cc1nnnn1Cc1ccco1)OCCO3 | 27.0
CC(C)c1nc2sc3c(SCC(=O)NCc4ccco4)ncnc3c2c2c1CCC2 | 28.8
O=C(NNC(=O)c1ccc([N+](=O)[O-])o1)c1ccccc1 | 0.2
CCOC(=O)c1c(O)c2ccccc2n(-c2ccccc2)c1=O | 5.2
Cc1cc(NS(=O)(=O)c2ccc(NC(NC(=O)C(C(F)(F)F)C(F)(F)F)(C(F)(F)F)C(F)(F)F)cc2)no1 | -3.1
c1ccc(-c2cn3c(n2)CCC3)cc1 | -4.5
CC(C)CCn1c(N2CCN(c3cccc(Cl)c3)CC2)nc2c1c(=O)[nH]c(=O)n2C | 26.6
C=CCOC(=O)c1cc(-c2ccc(/C=C3\C(=O)NC(=O)C(C#N)=C3C)o2)ccc1Cl | 35.6*
CCCCCCn1c(N2CCN(c3cccc(Cl)c3)CC2)nc2c1c(=O)[nH]c(=O)n2C | 34.6*
SMILES | Artemis endo inh
CCN(CC)C(=O)c1sc(NC(=O)c2ccoc2C)c(C(=O)OC)c1C | -1.8
c1ccc(-c2cn3nc4c(nc3n2)CCCC4)cc1 | 33.6*
COc1ccccc1N1CCN(c2nc(N)c(C#N)c(CC#N)c2C#N)CC1 | -3.2
COc1ccc(CNC(=O)CSc2ncn[nH]2)cc1 | -6.2
CC(=O)c1c(N)nc2n(c1=O)CCCCC2 | -9.5
Cc1sc(NC(=O)C2CCCCC2C(=O)O)c(C(N)=O)c1-c1ccc(C(C)C)cc1 (centres undefined) | 27.2
CCCCCCn1c(N2CCN(c3ccccc3)CC2)nc2c1c(=O)[nH]c(=O)n2C | 11.0
CCCC(=O)NC1=C(C#N)C2(CCCCC2)Cc2ccccc21 | -6.5
Cc1ccc(Oc2nc(-c3ccccc3)ncc2S(C)(=O)=O)cc1 | -5.7
O=c1[nH]c(CSc2nc3ccccc3o2)nc2c1cnn2-c1ccccc1 | 12.2
c1ccc(-c2c(-c3ccccc3)n(Cc3ccco3)c3ncnc(NCCCn4ccnc4)c23)cc1 | 44.1*
CC1=Nc2ccc(C)c3nc(C)cc(c23)N1c1ccc(C)cc1 | 0.2
Cc1ccc2[nH]c(=O)c(CN(Cc3ccc4c(c3)OCO4)Cc3nnnn3Cc3ccco3)cc2c1 | 35.1*
Nc1ccc2c(c1)C(=O)C(=O)c1ccccc1-2 | 71.1*
Cc1cc(N2C(=O)C(O)=C(C(=O)c3ccco3)C2c2ccc(O)cc2)no1 (centres undefined) | -2.3
O=C(NCCN1CCN(c2ccccc2)CC1)C1CCN(S(=O)(=O)c2cccc3nonc23)CC1 | -1.4
CCC(CC)c1nnc(NC(=O)CCN2C(=O)c3ccccc3C2=O)s1 | -4.4
Nc1nc(CSc2nnnn2-c2ccccc2)nc(N2CCCc3ccccc32)n1 | 14.1
CCn1nc(CC(=O)Nc2ccc(-n3cnnn3)c(C)c2)c2ccccc2c1=O | 1.0
O=C(CSc1nc(-c2ccc(F)cc2)cc(C(F)(F)F)n1)NCCN1CCOCC1 | 6.5
Cc1nnc(SCC(=O)N/N=C/c2cn(-c3ccccc3)nc2-c2ccccc2)n1-c1ccccc1 | 14.7
O=C1CC(C2CCCO2)C(=O)N1c1cccc(Cl)c1 (centres undefined) | 1.2
OCCn1nc2c3ccccc3nc-2n(-c2ccccc2)c1=S | -4.0
CCc1ccc(OCCCC(=O)Nc2ccc(N3CCCCC3)cc2)cc1 | -3.8
COc1ccc(Nc2nc(N3CCCC3)c3ccccc3n2)cc1 | 33.4*
SMILES | Artemis endo inh
O=c1oc(-c2ccccc2Cl)nc2ccsc12 | 4.6
CCCSc1nc2sc3c(c2c(=O)[nH]1)CCN(Cc1ccccc1)C3 | 21.4
CCOc1ccc(OCC)c(NC(=O)C2CCCN(S(=O)(=O)c3cccs3)C2)c1 (centres undefined) | -1.9
O=C(Nc1ccccc1)c1cccc(-c2nnc(-c3ccccc3)o2)c1 | 6.9
Cc1csc(NC(=O)Cc2c[nH]c3ccccc23)n1 | -3.5
CCCn1c2ccccc2c2nnc(SC(CC)C(=O)Nc3cc(C)on3)nc21 (centres undefined) | 0.8
Cc1ccc(NC(NC(=O)c2cccs2)C(Cl)(Cl)Cl)cc1 (centres undefined) | 7.3
c1ccc2c(N3CCCC3)nc(-c3ccncc3)nc2c1 | 3.2
Cc1onc(-c2c(F)cccc2Cl)c1C(=O)Nc1nc2ccccc2[nH]1 | -12.8
Cc1ccc(NC(=O)CN2C(=O)S/C(=C\c3cccn3-c3cccc(C(=O)O)c3)C2=O)c(C)c1 | 32.0*
CCN(CC)CCN1C(=O)C(=O)/C(=C(/O)c2ccc(OC)cc2)C1c1ccco1 (centres undefined) | -1.5
COc1cc2c(C#N)c(N3CCN(c4ccccc4OC)CC3)nc(N)c2c(N)n1 | 45.4*
O=c1c2ccccc2nc(SCc2cn3ccsc3n2)n1-c1ccc(F)cc1 | 12.5
Cc1ccc(-c2cc(C(=O)n3cnc4ccccc43)c3ccccc3n2)cc1C | 6.3
CCN1CCc2nc(NC(=O)CC(c3ccccc3)c3ccccc3)sc2C1 | 39.0*
CS(=O)(=O)N(CC(=O)N1CCN(c2cccc(Cl)c2)CC1)C1CCCCC1 | -2.7
CC(C)C(C(=O)O)N1C(=O)/C(=C/C=C/c2ccco2)SC1=S (centres undefined) | 39.0*
CCN(CC)c1ccc(/C=N/Nc2nc3ccccc3[nH]2)c(O)c1 | 37.6*
c1ccc(-c2cn3c(n2)SCC3)cc1 | -5.0
Cc1sc(NC(=O)C2CCCCC2C(=O)O)c(C(N)=O)c1-c1ccc(C(C)(C)C)cc1 (centres undefined) | 40.1*
CCOc1cc(/C=C2\N=C(SC)SC2=O)cc([N+](=O)[O-])c1OC(C)=O | 33.4*
Cc1cc(NS(=O)(=O)c2ccc(NC(=O)c3ccco3)cc2)no1 | 6.8
CCOC(=O)c1ccc(N2C(=O)CC(N3CCC(O)(c4ccc(Br)cc4)CC3)C2=O)cc1 (centres undefined) | 0.1
CCCC(=O)C1=C(O)C(C(=O)OC)C(C)(C)CC1=Nc1ccccc1 (centres undefined) | 0.8
CC(=O)c1cccc(NC(=O)c2cc(-n3cnnc3)ccc2Cl)c1 | 2.0
COc1ccc(NC(=O)CCn2nc(C)cc2C)cc1 | -3.6
CCc1ccc2[nH]c(=O)c(CN(Cc3ccccc3)Cc3nnnn3Cc3ccco3)cc2c1 | 21.1
CCCS(=O)(=O)N1CCC(C(=O)NCCN2CCCC2)CC1 | 1.7
O=C(NCCCCC(NC(=O)c1ccc([N+](=O)[O-])cc1)C(=O)O)c1ccc([N+](=O)[O-])cc1 (centres undefined) | -3.1

From PubChem BioAssay
